# Shown are actives, neighbours in structure and some others; about 0.58% of the full set was active somewhere.
# CatL block – blocks human cathepsin L protease activity; inhibition, %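 (tested at 10 µM)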; purified cathepsin L, fluorogenic substrate, fluorescence; P07711; 58,000 tested, 0.17% active; in the data active = inhibition above about 45%
# Target sequence (P07711 114-288 limits assumed): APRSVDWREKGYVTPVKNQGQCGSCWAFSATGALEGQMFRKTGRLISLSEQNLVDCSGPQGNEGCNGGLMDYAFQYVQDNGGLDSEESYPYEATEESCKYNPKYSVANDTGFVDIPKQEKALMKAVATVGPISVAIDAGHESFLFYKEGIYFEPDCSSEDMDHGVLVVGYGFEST
# Target sequence (P07711 292-333 limits assumed): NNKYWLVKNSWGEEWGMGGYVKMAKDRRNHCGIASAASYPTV
# CatB mixtures – human cathepsin B inhibition by mixtures; inhibition, %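 (ten-compound pools at 5 µM per compound and 50 µM total)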; 62,000 tested, 0.06% active; AID 488; P07858; Purified cathepsin B, AMC dipeptide fluorescence, compound mixtures; in the data active = inhibition above about 22%, passing the limit was not always enough
# CatB inh – blocks human cathepsin B protease activity | P07858 | purified cathepsin B, fluorogenic substrate, fluorescence | inhibition, %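 (tested at 10 µM)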 | 63,000 tested, 0.1% active | AID 453; in the data active = inhibition above about 21%
# CatG inh – blocks human cathepsin G enzyme activity | 62,000 tested, 0.2% active | inhibition, % at 5 µM (by protocol) | P08311 | purified enzyme, AMC-tetrapeptide fluorescence, pooled mixtures;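 active = inhibition above 20% in each of the two mixture wells holding the compound; inactive = inhibition of 20% or less in either well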
# CatS inh – human cathepsin S inhibition. 62,000 tested, 0.06% active. inhibition, %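 (tested at 5 µM per compound within 10-compound mixtures)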. P25774. recombinant cathepsin S, AMC dipeptide fluorescence, pooled mixtures; in the data active = inhibition above about 32%, passing the limit was not always enough
# C1s inh – human complement C1s inhibition | P09871 | purified C1s, fluorogenic AMC substrate, pooled mixtures | mean inhibition % of two 10-compound mixtures (active compounds read high), % at 5 µM (by protocol) | 62,000 tested, 0.16% active;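 active = inhibition above 20% in each of the two 10-compound mixture wells holding the compound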
# Numbers stand for hits; i = inactive.
SMILES,CatL block,CatB mixtures,CatB inh,CatG inh,CatS inh,C1s inh
CC1CN=C(Nc2cccc3ccccc23)S1 (stereo not drawn),i,i,i,i,i,35.1
O=c1[nH]c(=O)n(C2CCCCCC2)c(O)c1C=NCCCN1CCOCC1,i,i,i,i,i,i
CC(=O)Nc1ccc(S(=O)(=O)NC(CC(=O)N2CCC3(CC2)OCCO3)C(C)C)cc1 (stereo not drawn),i,i,i,i,i,i
Cn1ncnc2c(=O)n(C)c(=O)nc1-2,85.4,79.6,83.0,i,70.3,i
CCCNS(=O)(=O)c1ccc(OCC(=O)N2CCN(Cc3ccccc3)CC2)cc1,i,i,i,i,i,i
CN(C)C(=O)CSc1nnc([C@@H](N)Cc2ccccc2)o1,103.2,i,i,i,i,i

# Source: PubChem (PCMD)
